Here are results for 46 sequences from the supplement of paper PMC11417369.

Over roughly 25,000 sequences, “ln(normalized median fluorescence intensity)” has its median near 6.7; the highest 2% begin near 10. The sample holds the highest values, similar sequences and a random draw of the others, so the mix is not that of the screen.

This test deals with PfHDP1 homeodomain (GST-tagged). Description: gcPBM binding intensity (ln(normalized median fluorescence intensity)); higher = stronger DNA binding. In outline: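 GST-tagged P. falciparum DNA-binding domains, expressed in E. coli (about 25 μg on average), were applied for 1 h to an Agilent 4 × 180k array of primer-extended double-stranded 36-bp intergenic genomic probes plus negative controls. The binding buffer was 1× PBS with 1% milk, 0.2 mg/ml BSA, 0.5% salmon testes DNA and 0.03% Triton X-100. Bound protein was detected with Alexa488 anti-GST antibody and scanned at 488 nm. Binding intensity is the highest Masliner-normalised natural-log median intensity across replicate spots of either probe orientation.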
Take “ATATATATATATATTGCACACACAATTATTATTATT [CACACA_site8721]”: the “gcPBM binding intensity (ln)” value was found to be 10.6.

With “CGCACTAAAAAACACACACACACACCCATATATATA [CACACA_site4152]”, the “gcPBM binding intensity (ln)” value was 7.19. For “CAATGTTAATATAATACACACAATATGTATTTGTCT [CACACA_site1162]”, the “gcPBM binding intensity (ln)” value is 6.8. Under “ATATATTAAAAACGATGTACCCTGAACTAAAAAAAA [XGTACX_site4986]” stands 6.52; under “GTTATATGAACTTATATACACACCATTTTTGTAAAT [CACACA_site695]”, 6.69.

In the case of “TAGTATGATAACTTGGGTACATAAATATGGAGTATC [XGTACX_site1296]”, the “gcPBM binding intensity (ln)” value amounted to 6.81. Under “ATATAGAATATATTAACATGCAATAAGTAAAGGGGG [TGCATGCA_site1022]” stands 7.05; under “ATATATTATATTATATGTACTTAAAAAAGTGCAAAG [XGTACX_site318]”, 9.16; under “AATATAAATAAACACACACACATATATATATATATT [CACACA_site2906]”, 6.78. With “TTGTGGATTTTGTGCGCACACACATGCAAAAAGAAA [CACACA_site1147]”, the “gcPBM binding intensity (ln)” value stood at 9.58.

Consider “GCTAAAAGTATATGCACACACATATAGATGCACATA [CACACA_site6868]”, for which the “gcPBM binding intensity (ln)” value amounted to 10.7. Under “TTCGTTCTTTTATGCACACTCAACATATAAATTAAA [CACACA_site1209]” stands 10.1; under “AAAAAAGAATTGTGCACACACAAAAAATGTTCATAA [CACACA_site1103]”, 10.3; under ATATTTTATATAATAGTGCAAATAATATTAAATAAT, 9.78.

Regarding TTGTTGTGTATTATCGTGCACATAATATAAAAGATT, the “gcPBM binding intensity (ln)” value came to 10.5. For “CATGCTTATATGTGCACACACAAAAGAAAAGAAAAA [CACACA_site1655]”, the “gcPBM binding intensity (ln)” value amounted to 11. For the sequence TAATATAATGATGCAGTGCATATGTTAAAATGAAAA, the “gcPBM binding intensity (ln)” value amounted to 8.68.

With “CATATAGTAATATATACACACACTTGTCTTGTAAAA [CACACA_site8238]”, the “gcPBM binding intensity (ln)” value was determined as 6.54. As for “TTTTTCCCCCTTTTTTTGATTTTTATCTTAATTCTA [TGCATGCA_negctrl_site287]”, the figure is 5.85. Under “TGTAATATATGTATTGCACACCTATAACCATTATTT [CACACA_site8422]” stands 9.86. For the sequence “CTATTTTATATGTGCACACATATACACCCACAAATA [CACACA_site1131]”, the “gcPBM binding intensity (ln)” value was determined as 10.1. As for “ATGAAAATTTATATTGCACACATAGGGAATAAAAAA [CACACA_site8667]”, the figure is 10.4. As for “AGTATATACACGTGCGTGCACAGATATTCTTTTTTT [GTGCAC_site9398]”, the figure is 9.58; as for TTCTAAAATTATATAGTGCAATTATATTAATTTTTC, 8.98; as for “CATACTCTACATAGATGTACTCATTTAAAAAAAAAA [XGTACX_site6945]”, 6.12. On to “CACTTTTTTTAAATGTGTACGTATATGAAAATATCA [XGTACX_site4854]”, for which the “gcPBM binding intensity (ln)” value was 6.38. As for “TGTAATCAAAAAAATAGTACATAAATTGTGTATACT [XGTACX_site5908]”, the figure is 6.57; as for “TTACACATGAGAAAATGTACATATAATAAAATATGT [XGTACX_site904]”, 6.52; as for “TACATACATACATACACACATACATATGTATATATA [CACACA_site2480]”, 7.37. As for TACCCTTGCATGTAGGTGCAATTTTTTTTTTTTTTT, the figure is 9.32; as for GTACGTTACATAAATGTGCACATATTATATGCGAAG, 10.7; as for “TAATATATGTATTGCACACCTATAACCATTATTTCT [CACACA_site1498]”, 10.5.

As to “TTCTTTTTAATGTCGGTGCAACTCCATAAAAACAAA [GTGCAC_site9488]”, the “gcPBM binding intensity (ln)” value is 10.9. With “CCTCTTAATATGTGCACACTAAATTATAACATAATT [CACACA_site3259]”, the “gcPBM binding intensity (ln)” value was determined as 11.3. For ATAATATATGTATGTATGCACTTTTATTATTTTTTT, the “gcPBM binding intensity (ln)” value amounted to 7.24. Under “ATCTGTACAGTTTTTGCACACATATAAATAAAAAAA [CACACA_site9198]” stands 10.7; under ATTTTAAAAAGGATAGTGCAAATGTTAAAATAGGAC, 9.91; under “ATATAATTAAAATGCTCACACACATAAAAAAAAATT [CACACA_site2148]”, 8.58. As for “TTTGTATTACGTTTGTGTACATATACAATGTGTTTT [XGTACX_site7708]”, the figure is 6.38; as for “TATAAAATAATTAAATGTACATAATATATAAAATAT [XGTACX_site6777]”, 6.69; as for “CTTACACCCATATATACACACATGTATATTTTATAT [CACACA_site4462]”, 7.24. Under “GAAAAATTAATAAATAAACACACATATATATATATA [CACACA_site8835]” stands 9.29; under “AAAATGTATTCTCTCATGCACACTTTCTTTAAGGGA [CACACA_site2196]”, 8.5; under “AATGAGCGTTAAAAATGTACAGAAAATTGGAATTAT [XGTACX_site5743]”, 6.75. On to “ACACAAAAAATAAAAATATATATATATTATATATAT [CACACA_negctrl_site1489]”, for which the “gcPBM binding intensity (ln)” value turned out to be 7.32. As to “TATATATATATCAAGTGTACTTGTGTTTGTAATATT [XGTACX_site8854]”, the “gcPBM binding intensity (ln)” value is 8.6.
